In PubChem BioAssay (NCI):
Compounds without any hit were thinned out: in the full panel of roughly 79,000, 15% have a hit. Cut-off read from the data, not from the text of the source: active = growth inhibition above about 70%; inactive = the rest. Where a SMILES comes first, the peptide text is derived from it. The star is where a group is joined. Boc = CC(C)(C)OC(=O)*; OBn = c1ccc(CO*)cc1

What was measured:
[1] = NCI Yeast Anticancer Drug Screen. Data for the rad50 strain (AID 155);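 note: 0% = growth of vehicle-only cultures of the same strain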; conditions: S. cerevisiae rad50 strain growth inhibition; at 50.0 µM; active compounds read high
Summary of the method: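 Inhibition values express reduced yeast growth in compound-treated cultures relative to vehicle-treated controls.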

[2] = NCI Yeast Anticancer Drug Screen. Data for the mec2-1 strain (AID 157); conditions: S. cerevisiae mec2-1 strain, at 50.0 µM, active compounds read high
Summary of the method: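 Vehicle-treated cultures served as reference for growth inhibition of compound-exposed mec2-1 yeast.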

[3] = NCI Yeast Anticancer Drug Screen. Data for the sgs1 mgt1 strain (AID 161);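 note: 0% = growth of cultures given vehicle only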; conditions: S. cerevisiae sgs1 mgt1 strain, at 50.0 µM, active compounds read high
Summary of the method: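 Genetically altered yeast, compound exposure, growth inhibition relative to vehicle.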

[4] = NCI Yeast Anticancer Drug Screen. Data for the cln2 rad14 strain (AID 165);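 note: 0% = growth equal to vehicle treated cultures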; conditions: S. cerevisiae cln2 rad14 strain, at 50.0 µM, active compounds read high
Summary of the method: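 Each compound was tested on cln2 rad14 yeast. Inhibition of growth was calculated against vehicle-exposed controls.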

[5] = NCI Yeast Anticancer Drug Screen. Data for the bub3 strain (AID 167); conditions: S. cerevisiae bub3 mutant strain, at 50.0 µM, active compounds read high
Summary of the method: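 Steps: expose the mutant yeast strain to compound; grow alongside vehicle-treated cultures; measure growth; express inhibition against the vehicle cultures.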

[6] = NCI Yeast Anticancer Drug Screen. Data for the mlh1 rad18 strain (AID 175); conditions: S. cerevisiae mlh1 rad18 strain growth inhibition; at 50.0 µM; active compounds read high
Summary of the method: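 Vehicle-treated cultures served as the reference for growth inhibition in a yeast strain carrying DNA damage repair alterations exposed to each compound.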

Measured: growth inhibition

Cc1cc(C)c(S(=O)(=O)O)c(Cc2ccccc2)c1
inactive: [1] -14.4% | [2] -10.6% | [3] 31.5% | [4] -11.6% | [5] -3.35% | [6] 0.45%

O=C1c2ccccc2C(=O)N1CCc1ncc(-c2ccccc2)[nH]1
inactive: [1] -16.4% | [2] 7.85% | [3] -16.1% | [4] 12.4% | [5] 1.1% | [6] 1.9%

N/N=C1\C(=O)N(C2CCCCC2)C(=O)C1C(=O)NC1CCCCC1 (stereo unspecified)
inactive: [1] -10.9% | [2] -1.2% | [3] -15% | [4] -10.8% | [5] -20.4% | [6] -32.2%

O=C(NN1C(=O)C(Cl)C1c1ccc([N+](=O)[O-])cc1)c1ccccc1O (stereo unspecified)
inactive: [1] -16.2% | [2] -19.2% | [3] -35.7% | [4] -6.45% | [5] -26% | [6] -20.1%

CC(C)CC(NC(=O)OC(C)(C)C)C(=O)NC(CCC(=O)OCc1ccccc1)C(N)=O (stereo not drawn) (Boc-Leu-Glu(OBn)-NH2; configuration not given here)
inactive: [1] 19.1% | [2] -8.9% | [3] 8.65% | [4] 19.9% | [5] 24.4% | [6] 4.65%

c1ccc(COc2ccc(CC3SCCCS3)cc2)cc1
inactive: [1] -30.5% | [2] -35.8% | [3] -10.4% | [4] 24.9% | [5] 16.6% | [6] -7.5%

O=CCCc1ccccc1
inactive: [1] 31.6% | [2] -22.1% | [3] -22.2% | [4] -29.6% | [5] 22% | [6] 56.1%

COc1ccc(C2C(Cl)C(=O)N2n2cnc3ccccc3c2=O)cc1OC (stereo unspecified)
inactive: [1] -20.7% | [2] -0.35% | [3] 0.1% | [4] 8.9% | [5] -10.9% | [6] -21.6%

COc1ccc(-c2cc(=O)c3c(O)cc(O)cc3o2)c(OC)c1OC
inactive: [1] -22.2% | [2] -17.7% | [3] -21.1% | [4] 6.95% | [5] -26.6% | [6] 4.05%

O=C(NC(=O)C(F)(F)C(F)(F)F)Nc1cc(F)ccc1F
inactive: [1] 5.15% | [2] -2.05% | [3] 1.45% | [4] -38.8% | [5] -6.55% | [6] -29%

CCN(CC)c1ccc(/C=N\NC(=O)CCCC(=O)N/N=C/c2ccc(N(CC)CC)cc2)cc1
inactive: [1] -27.6% | [2] 2.65% | [3] -22.9% | [4] -21.9% | [5] 5% | [6] -30.4%

Cn1c2ccccc2c(=O)c2cc(NC(=O)/C=C/C(=O)Nc3ccc4c(c3)c(=O)c3ccccc3n4C)ccc21
inactive: [1] -3.25% | [2] 0.75% | [3] -2.7% | [4] -14.6% | [5] -3.8% | [6] 5.9%

O=C(Cc1nc2ccccc2o1)C(=O)Nc1ccc(Cl)cc1Cl
inactive: [1] 10.7% | [2] -4.6% | [3] 0.8% | [4] 17.1% | [5] -15.7% | [6] 16.2%

CCCCCCC(Br)CCCC (stereo unspecified)
inactive: [1] 15.6% | [2] -8.85% | [3] 14% | [4] -15.2% | [5] -7.75% | [6] -4.9%

CCc1ccc(N=Cc2cc(OC)c(OC)c(OC)c2)cc1
inactive: [1] -4.2% | [2] 16.4% | [3] 29.4% | [4] 4.75% | [5] 14.2% | [6] -6.45%

Cc1ccccc1C(O)(c1nccn1C)c1nccn1C
inactive: [1] 8.75% | [2] 5.5% | [3] 19.9% | [4] 9.55% | [5] 18.2% | [6] 37.3%

Nc1nnc2nc(C(C(=O)/C=C\c3cccc(O)c3)c3nc4nnc(N)n4[nH]c3=O)c(=O)[nH]n12
inactive: [1] 30.4% | [2] 15.1% | [3] 19.6% | [4] 1.65% | [5] -5.35% | [6] 19.7%

O=C(Oc1ccc2ccccc2c1CN1CCOCC1)c1ccc([N+](=O)[O-])cc1
inactive: [1] 45.8% | [2] 29.9% | [3] 33.8% | [4] 30.1% | [5] 35.5% | [6] 52%

COc1ccc(Nc2nc3c(N)cc(C(F)(F)F)cc3nc2-c2ccccc2)cc1OC
inactive: [1] 0.5% | [2] 0.95% | [3] -22.6% | [4] -6.8% | [5] -18.6% | [6] -7.1%

O=Cc1cc2c(cc1Cl)OCO2
inactive: [1] -3.3% | [2] -8.05% | [3] -13.8% | [4] 14.8% | [5] -8.4% | [6] -2%

CCCCCCCC[N+](C)(C)C
inactive: [1] -48.8% | [2] -44.5% | [3] -26.6% | [4] 11.5% | [5] -28.7% | [6] -39.8%

O=S1c2ccccc2NC(c2ccc3ccccc3c2)CC1c1ccccc1 (stereo unspecified)
inactive: [1] -46.2% | [2] -22.1% | [3] -6.75% | [4] 1.9% | [5] 5.05% | [6] -18.2%

CCC(CC)CC1CCCCC1=O (stereo unspecified)
inactive: [1] 1.3% | [2] -5.25% | [3] -6.25% | [4] 3.75% | [5] -20.6% | [6] -7.65%

COc1ccc(/C(C)=N/NC(N)=S)cc1OC
inactive: [1] 6.65% | [2] -17.9% | [3] 2.45% | [4] 16% | [5] -13.3% | [6] 3.45%

CN1C2CC(=O)CC1[C@@H]1OC(c3ccccc3)O[C@H]21 (stereo partly specified)
inactive: [1] 6.65% | [2] -3.25% | [3] -15.4% | [4] 27.9% | [5] 17.6% | [6] 19.5%

FC12CCC(F)(CC1)CC2
inactive: [1] -7.85% | [2] 20.1% | [3] -7.5% | [4] -13.9% | [5] 7.6% | [6] -2.55%

COC(=O)C1(O)C(=O)NC2=C1C(=O)c1ccccc1C2=O (stereo unspecified)
inactive: [1] 9.75% | [2] 5.8% | [3] 8.05% | [4] -8.7% | [5] 28.9% | [6] 13.8%

CCC(=O)Oc1ccc(Cl)cc1C
inactive: [1] -0.3% | [2] 7.7% | [3] 1.75% | [4] 5.55% | [5] 1.75% | [6] -13.3%

Nc1cccc(CC(NC(=O)c2ccccc2)C(=O)O)c1 (stereo unspecified)
inactive: [1] -16.4% | [2] 2.1% | [3] 12.1% | [4] -4.3% | [5] 28.6% | [6] -22.7%

O=S1c2ccccc2S(=O)c2ccccc21 (stereo unspecified)
inactive: [1] -0.2% | [2] -6.25% | [3] 1.4% | [4] -0.55% | [5] 0.95% | [6] 1.15%

Cc1nn(C(=O)c2ccc(Cl)cc2)c2c1C(c1ccccc1)SC(N)=N2 (stereo unspecified)
inactive: [1] -18.6% | [2] -38% | [3] -5.15% | [4] 6.2% | [5] 18.4% | [6] -3.5%

CN1C(C)(C)NC(=S)C1(C)C
inactive: [1] 26.9% | [2] -18.1% | [3] -5.5% | [4] 11.7% | [5] 1.65% | [6] -9.65%

O=[N+]([O-])c1ccc2c(Cl)c3ccccc3nc2c1
inactive: [1] 20.1% | [2] 24.1% | [3] 2% | [4] 17.6% | [5] 34.2% | [6] 16.6%

O=[N+]([O-])c1ccccc1OC1OC(CO)C(O)C(O)C1O (stereo unspecified)
inactive: [1] -2.35% | [2] -5.6% | [3] 14.2% | [4] -33.8% | [5] -14.8% | [6] 7.2%

CCOC(=O)/C(=C\c1ccc[nH]1)C(=O)c1ccccc1
inactive: [1] 48% | [2] -5.9% | [3] 5% | [4] 27.6% | [5] 20.1% | [6] 9.05%

COC(=O)c1cccnc1F
inactive: [1] 3.9% | [2] -15.2% | [3] -14.7% | [4] -1.65% | [5] -30.2% | [6] -2.45%

COc1ccc(-c2nnc(Cl)o2)cc1
inactive: [1] -1.95% | [2] 14.8% | [3] -6.75% | [4] -25.9% | [5] -21.1% | [6] -0.5%

COC(=O)C1(Cc2ccc3c(c2)CCC3)Cc2ccccc2C1=O (stereo unspecified)
inactive: [1] 5.1% | [2] 22.4% | [3] 25.1% | [4] 21.6% | [5] 49.5% | [6] 8.8%

CCCCCCCCCCCCCCCCOC(=O)c1cc([N+](=O)[O-])cc([N+](=O)[O-])c1Sc1ncnc2nc[nH]c12
inactive: [1] -3.8% | [2] -7.8% | [3] 3.5% | [4] -2.35% | [5] -21.2% | [6] -32.2%

O=[N+]([O-])c1ccc2cccc3c2c1CC3
inactive: [1] 24.4% | [2] 18.1% | [3] 1.85% | [4] -19.4% | [5] 8.95% | [6] 22.6%

O=c1c(-c2ccc(O)cc2)coc2cc(O)cc(O)c12
inactive: [1] 8.85% | [2] -6.15% | [3] 18.1% | [4] 3.65% | [5] 11.4% | [6] 5%
